The whole screen tested about 330,000 compounds, of which about 2,600 (0.79%) were called active. The entries come from a sample that favours actives as a whole. Unmarked numbers belong to inactive results.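 How the source made its calls: active means mean ATP rescue above about 67%, or every replicate alone reaching that limit (limit read from the data, passing the limit was not always enough); inconclusive means no clear call, values can overlap the other calls; inactive means mean under the limit and some replicate under it.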
Test: suppressors of statin myotoxicity in C2C12 myotubes, primary screen, cell-based, single point, plate reader (AID 602340);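 further: myotubes were challenged with 10 µM simvastatin during compound exposure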
Conditions: C2C12 myotubes + simvastatin, ATP luminescence, 48 h; at 7.49 µM; hits give high values; scaled: DMSO 0, geranylgeraniol control 100

Compound | rescue of ATP level
CCS(=O)(=O)Nc1ccc2c(c1)C(=O)N(C)[C@@H]1CC[C@@H](CC(=O)N3CCCCC3)O[C@H]1CO2 | -21.4%
CCCN1CCN(C(=O)CCCNC(=O)c2ccc(Cl)cc2)CC1 | -1.82%
CC(=O)N1[C@@H](CO)[C@H](c2ccccc2)[C@@H]1CN(C(=O)c1ccccc1)C(C)C | 3.57%
CC1(C(=O)NCc2ccc3c(c2)OCO3)CCN1CCc1ccccc1 (centres undefined) | 34.5%
C[C@@H](NC(=O)C[C@@H]1CC[C@H](NC(=O)Cc2ccccn2)[C@H](CO)O1)c1ccccc1 | 4.66%
COc1ccccc1-c1cn(CC[C@H]2CC[C@@H](NC(=O)Cc3ccccn3)[C@@H](CO)O2)nn1 | 5.82%
O=C(C[C@@H]1CC[C@@H]2[C@H](COC[C@H](O)CN2C(=O)Nc2cccc(Cl)c2)O1)NCCCN1CCOCC1 | -20.2%
CCCNC(=O)[C@@H]1[C@@H](CO)[C@@H]2Cn3c(ccc(-c4ccccc4F)c3=O)[C@H]1N2CC1CC1 | -5.23%
Cc1ccccc1-n1c(SCC(=O)Nc2cccc3ccccc23)nc(O)cc1=O | 7.58%
COCC(=O)N(C[C@H]1N[C@H](CO)[C@H]1c1ccc(C2=CCCCC2)cc1)C(C)C | -22.7%
Cc1ccc2nc(Nc3ccccc3O)nc(-c3ccccc3)c2c1 | 134% (active)
COc1ccc(C)cc1NC(=O)NCc1ccccn1 | -3.96%
CCOc1ccc(NC(=O)CN(C)C(=O)Cc2sc(C)nc2-c2ccc(F)cc2)cc1OCC | 8.47%
CO[C@@H]1CN(C)C(=O)c2ccc(NC(=O)NC(C)C)cc2OC[C@H](C)N(Cc2ccc(-c3ccccn3)cc2)C[C@H]1C | 16.4%
Cc1cccc(C=CC(=O)c2ccc(Cl)cc2)c1 | 3.66%
O=C(C[C@H]1CC[C@@H](NC(=O)Nc2cc(F)ccc2F)[C@@H](CO)O1)NCc1ccncn1 | -2.36%
COc1ccc2cc(C(=O)O)n(CC(=O)c3ccccc3)c2c1 | 107% (active)
CC(=N\NC(=O)c1cc(Br)ccc1O)/C(=N/O)C(=O)Nc1ccccc1 | -1.86%
C[C@H]1CCCCO[C@H](CN(C)Cc2ccccc2)[C@@H](C)CN([C@@H](C)CO)C(=O)c2cc(NS(C)(=O)=O)ccc2O1 | 0.662%
C[C@@H]1CN([C@H](C)CO)C(=O)c2cccc(NC(=O)Nc3cccc4ccccc34)c2O[C@@H]1CN(C)C(=O)Nc1ccc(F)cc1 | 98.6% (active)
CCCC#Cc1cnc2c(c1)C(=O)N([C@H](C)CO)C[C@@H](C)[C@@H](CN(C)C(=O)Nc1ccccc1OC)O2 | 11.6%
COc1ccc(NS(=O)(=O)c2ccc(NC(=O)C(C)(C(F)(F)F)C(F)(F)F)cc2)nn1 | 113% (active)

Compound | rescue of ATP level
O=C(NCC[C@H]1CC[C@H](NS(=O)(=O)c2cccc(F)c2)[C@H](CO)O1)C1CCCCC1 | 0.841%
C[C@H]1CN([C@@H](C)CO)C(=O)c2cccc(NC(=O)Nc3ccc(C(F)(F)F)cc3)c2O[C@H]1CN(C)CC1CCCCC1 | 88.7% (active)
CO[C@@H]1CN(C)C(=O)c2cc(NS(=O)(=O)c3ccc(C)cc3)ccc2OC[C@H](C)N(Cc2nccs2)C[C@@H]1C | 1.93%
C[C@@H]1CCCCO[C@@H](CN(C)Cc2ccc(Cl)c(Cl)c2)[C@@H](C)CN([C@@H](C)CO)C(=O)c2cc(NS(C)(=O)=O)ccc2O1 | -1.95%
C[C@@H]1CCCCO[C@@H](CN(C)S(C)(=O)=O)[C@H](C)CN([C@@H](C)CO)C(=O)c2cc(NS(=O)(=O)c3ccc(F)cc3)ccc2O1 | 132% (active)
CCCNC(=O)C[C@H]1C[C@@H]2c3cc(NC(=O)C4CCOCC4)ccc3O[C@@H]2[C@@H](CO)O1 | -1.71%
O=C(CCC1CCCN(C(=O)c2ccc(F)c(F)c2)C1)N1CCN(c2ccccn2)CC1 (centres undefined) | -0.349%
CCOC(=O)c1c(-c2ccccc2)oc2ccc(OCC(N)=O)cc12 | -0.453%
CC(=O)CCS(=O)(=O)c1ccc(C)c(C)c1 | 101% (active)
C[C@H](CO)N1C[C@H](C)[C@H](CN(C)Cc2ccc(C(F)(F)F)cc2)Oc2ccc(NC(=O)CCCCCC(=O)Nc3ccccc3N)cc2CC1=O | 183% (active)
Cc1ccc(C2=NN(C(=O)CSc3nc(N)cc(N)n3)C(c3ccco3)C2)cc1 (centres undefined) | 159% (active)
CC(C)NC(=O)Nc1ccc2c(c1)C(=O)N([C@@H](C)CO)C[C@@H](C)[C@H](CN(C)Cc1ccc(C(=O)O)cc1)O2 | 6.31%
CN(C)C(=O)c1cccc(-c2ccc3c(c2)[C@H]2[C@H](CCN2S(=O)(=O)c2cn(C)cn2)[C@@H](CO)N3)c1 | 13.8%
C[C@H](NC(=O)C[C@@H]1CC[C@@H](NC(=O)Cc2ccccn2)[C@@H](CO)O1)c1ccccc1 | 1.25%
CCn1nnnc1SCC(=O)c1ccc(C)cc1C | 122% (active)
COc1cccc(NC(=O)CN(C)C(=O)/C=C/c2cn(-c3ccccc3)nc2-c2cccs2)c1 | -0.997%
C[C@H](CO)N1C[C@H](C)[C@H](CN(C)C(=O)c2ccccn2)Oc2ncc(-c3ccccc3F)cc2C1=O | 16.4%
CCC(=O)N[C@H]1CC[C@H](CCn2cc(-c3cccc(OC)c3)nn2)O[C@H]1CO | -2.48%
Cc1nn(C)c(Oc2ccccc2)c1CCNS(=O)(=O)c1ccc(F)cc1 | 8.55%
C[C@@H](NC(=O)[C@H]1[C@H](CO)[C@H]2Cn3c(cccc3=O)[C@@H]1N2Cc1cccnc1)c1ccccc1 | -8.14%
C[C@@H]1CCCCO[C@H](CN(C)S(=O)(=O)c2cn(C)cn2)[C@H](C)CN([C@@H](C)CO)C(=O)c2cc(NC(=O)Nc3ccc(C(F)(F)F)cc3)ccc2O1 | 0.993%
COc1ccc(C(=O)NC(=S)Nc2ccccc2N2CCN(S(C)(=O)=O)CC2)cc1OC | 103% (active)

From PubChem BioAssay AID602340 (Broad Institute, 2012)
